Assay in all cases: NCI-60 one-dose screen, 48 h (100 = growth as untreated, 0 = no growth, -100 = all killed)
Settings in all cases: 10 µM

Assay [1] relates to SR leukemia.
For assay [2], the system named is RPMI-8226 leukemia.
The subject of assay [3] is OVCAR-5 ovarian.
Assay [4] relates to OVCAR-4 ovarian.
The subject of assay [5] is SK-OV-3 ovarian.
Assay [6] deals with IGROV1 ovarian.
Assay [7] has as its system OVCAR-3 ovarian.
In assay [8] the test system is HS 578T breast.
Assay [9] relates to NCI/ADR-RES ovarian.
Assay [10] concerns OVCAR-8 ovarian.

These results are taken from PubChem BioAssay (NCI).

Compounds without any hit were thinned out: in the full panel of roughly 83,000, 20% have a hit.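 Cell lines were cultured in 96-well plates, exposed to a single compound concentration, and assessed for percent growth 48 hours later.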 A number with no mark means an inactive call. The source made the active and inactive calls. The calls were made as follows: active = growth percent below 10; inactive = the rest.

Turning to `COc1cccc2nc(Nc3cccc(NC(=O)c4ccc(CN5CCCN(C)CC5)c(C(F)(F)F)c4)c3)ccc12`, the growth in [1] is -27.1% (active); in assay [2], -39.4% (active); in assay [3], -100% (active); in assay [4], -84.4% (active); in [5], -72.8% (active); in [6], -85.2% (active). For the same molecule, the results for the growth in assay [7], in [8] and in [9] were -58.6% (active), -61.7% (active) and -77.9% (active), respectively.

With `CCCn1c(=O)c2[nH]c(-c3ccc(OCc4nc5ccc(F)cc5[nH]4)cc3)nc2n(CCC)c1=O`, the growth in assay [1] is 11.8%; in assay [2], 16.7%; in assay [3] it was 43.3%; in assay [4], -2.86% (active); in assay [5] it was -41.3% (active); in [6] it was 28.1%. Besides, the values for the growth in assay [7], in assay [8] and in assay [9] were 5.45% (active), 0.819% (active) and 64.9%, respectively.

For `COc1ccc(NC(=O)Cn2c(/C=C/c3ccc(N(C)C)cc3)nc3ccccc3c2=O)cc1`, the growth in assay [1] was 72.5%; in assay [2] it was 57.1%; in [3], 66.4%; in [4], 58.7%; in [5] it was 24.7%; in assay [6] it was 47.2%. In addition, the growth in assay [7] was 26.9%; in assay [8], 65.7%; in assay [9] it was 32.2%.

On to `COc1ccc(-c2ccc(SCC(=O)Nc3ccc(C#N)cc3)nn2)cc1`, for which the growth in assay [1] is 89.2%; in assay [10], 88.8%; in assay [3], 101%; in assay [4] it was 83.8%; in assay [5] it was 91.6%; in [6], 88.4%. Besides, the results for the growth in assay [7], in assay [8] and in [9] were 121%, 67.8% and 83.7%, respectively.

With `O=C(Nc1ccc(Cl)c(C(F)(F)F)c1)c1cncc(C#Cc2cnc3ccc(N4CCOCC4)nn23)c1`, the growth is 2.44% (active) in assay [1]; 3.66% (active) in assay [10]; 19.4% in assay [3]; 13.6% in assay [4]; 10.7% in assay [5]; -14.1% (active) in assay [6]. In addition, the growth was 13.6% in assay [7], -25.3% (active) in assay [8] and -5.95% (active) in assay [9].

For the molecule `Cc1noc2c(Cc3ccc([N+](=O)[O-])cc3)nn(CC(=O)N/N=C/c3ccc(Cl)cc3)c(=O)c12`, the growth in [1] was 88.6%; in assay [2], 84.7%; in assay [10], 20.1%; in assay [4], 7.98% (active); in [5] it was 67.2%; in assay [6], 63.2%. The growth was 35.8% in [7] and 45.9% in [9].

As for `O=C(CN1CCN(c2ncnc3c2cnn3-c2ccccc2)CC1)Nc1nncs1`, the growth in assay [1] was -28.9% (active); in [2], -16.6% (active); in [3] it was -4.09% (active); in assay [4], 13.6%; in [5] it was 28.1%; in assay [6] it was -41.8% (active). Also, the growth in assay [7] is -55.6% (active); in assay [8] it was 3.92% (active); in assay [9] it was -32.6% (active).

In the case of `COc1ccc(Nc2nc(N)n(Cc3cccc(Br)c3)n2)cc1`, the growth in assay [1] was 12.6%; in assay [2] it was 8.38% (active); in [3], 21.7%; in assay [4], 7.22% (active); in [5], 22.8%; in assay [6], 12%. The growth was 19.6% in [7], -12.3% (active) in assay [8] and 2.23% (active) in assay [9].

`Nc1nc(Nc2ccc(Cl)cc2)n(Cc2cccc(Br)c2)n1`: the growth is 10.4% in [1]; 2.44% (active) in assay [2]; -24.5% (active) in [3]; 9.75% (active) in assay [4]; -5.03% (active) in assay [6]; -35.3% (active) in [7]. In addition, the figures for the growth in [8] and in assay [9] were -25.9% (active) and -25% (active), respectively.

Turning to `COc1cc2oc(-c3cccc(C(=O)Nc4ccc(Cl)cc4)c3)cc(=O)c2c(OCCNC(=O)CNC(=O)OC(C)(C)C)c1OC`, the growth is 37.5% in [1]; 48% in assay [10]; 67.8% in [3]; 65.8% in assay [4]; 92.7% in [5]; 50.9% in [6]. Further, the growth is 98.3% in [7], 62.8% in [8] and 50.6% in assay [9].

With `Cc1cc(=O)oc2cc(OCCCCOc3ccc(/C=C/C(=O)Nc4ccc(F)c(Cl)c4)cc3)ccc12`, the growth in assay [1] is 89%; in assay [2], 92.6%; in assay [3], 101%; in assay [4], 37.9%; in [5] it was 122%; in assay [6], 109%. Moreover, the values for the growth in [7] and in assay [9] were 97.2% and 88.7%, respectively.

Consider `O=C(NO)c1ccc(CNC(=O)[C@H]2Cc3c([nH]c4ccccc34)[C@H](c3ccccc3)N2)cc1`, for which the growth in assay [1] was 23.8%; in assay [2], 15.1%; in assay [4], 53.7%; in assay [5] it was -3.43% (active); in assay [6], 46.9%; in assay [7], 22.7%. Further, the growth was 17.3% in assay [8] and 63% in [9].

Take `Cc1ccc(-c2cc(C(=O)N=Nc3c(O)[nH]c4ccccc34)c3ccccc3n2)cc1`: the growth in [1] was 5.31% (active); in [10], -15.8% (active); in [3] it was 69.4%; in [4], 1.61% (active); in assay [5] it was 91.2%; in assay [6], 60.1%. Besides, the growth in assay [7] is -65.7% (active); in [8], 12.4%.

With `COc1ccc(/C=C/C(=O)c2ccc(NC(=O)CN3C(=O)NC(C)(c4ccccc4)C3=O)cc2)cc1` (configuration not stated), the growth is 61.6% in assay [1]; 93.3% in assay [10]; 102% in assay [3]; 78.3% in [4]; 106% in assay [5]; 90.3% in assay [6]. The growth in assay [7] is 78.2%; in [8], 81.3%; in assay [9], 102%.

Regarding `CN1CCN(Cc2ccc(NC(=O)c3cncc(C#Cc4cnc5ccc(N[C@H]6CCOC6)nn45)c3)cc2C(F)(F)F)CC1`, the growth in assay [1] is -21.7% (active); in assay [2], -35.1% (active); in assay [3] it was -72% (active); in assay [4] it was -65.3% (active); in assay [5], -63.8% (active); in assay [6], -74.6% (active). For the same molecule, the growth in assay [7] was -93.7% (active); in assay [8] it was -42.7% (active); in assay [9] it was 13.7%.

For `COC(=O)C[C@](O)(CCCC(C)(C)O)C(=O)O[C@H]1C(OC)=C[C@@]23CCC(=O)N2CCc2cc4c(cc2[C@@H]13)OCO4`, the growth in assay [1] is 80.6%; in assay [2], 106%; in [3] it was 102%; in assay [4], 90.1%; in assay [5], 103%; in assay [6], 93%. In addition, the values for the growth in [7], in [8] and in assay [9] were 94.8%, 87.9% and 102%, respectively.

As to `O=C(CNc1nc(-c2ccccc2)cs1)Nc1ccccc1`, the growth in assay [1] is 4.25% (active); in assay [10], 10%; in assay [3], -67.4% (active); in [4], 35%; in [5], 11.2%; in assay [6] it was -7.7% (active). Moreover, the growth in assay [7] is -12.1% (active); in [8], 14.3%; in assay [9], -22.8% (active).

For `COc1ccc(-c2cc(-c3cc(C(=O)c4ccc(Br)cc4)n4ccc(C)cc34)nc(N)c2C#N)cc1`, the growth in [1] is 79.1%; in assay [10] it was 66.3%; in assay [3] it was 91.8%; in assay [4], 86.1%; in assay [5], 105%; in assay [6], 90%. Further, the growth in assay [7] is 108%; in assay [8], 90.8%; in assay [9], 82.6%.

Turning to `CN1CCN(Cc2ccc(NC(=O)c3cncc(C#Cc4cnc5ccc(N[C@@H]6CCOC6)nn45)c3)cc2C(F)(F)F)CC1`, the growth in [1] is -18.5% (active); in assay [2], -24.1% (active); in [3] it was -91.6% (active); in assay [4] it was -66.3% (active); in [5], -83.1% (active); in assay [6], -91.6% (active). For the same molecule, the figures for the growth in assay [7], in assay [8] and in assay [9] were -90.3% (active), -41% (active) and -77.5% (active), respectively.

Regarding `CCOP(=O)(OCC)O[C@H]1CC[C@]2(C)[C@H]3CC[C@@H]4[C@@H]([C@](C)(O)CCC=C(C)C)CC[C@@]4(C)[C@]3(C)CC[C@H]2C1(C)C`, the growth in assay [1] was -7.18% (active); in assay [2] it was 2.3% (active); in assay [3] it was 44%; in assay [4], 38.8%; in assay [5], 37%; in [6], 55%. Besides, the growth was 11.1% in [7], 11.4% in assay [8] and 36% in [9].

For `Cn1cc(/C=N/Nc2cccc(Cl)n2)c2ccccc21`, the growth in assay [1] is 27.6%; in [2] it was 47.6%; in assay [3], 92.5%; in assay [4], 60.3%; in assay [5], 92.6%; in assay [6], 46.1%. Besides, the results for the growth in assay [7], in [8] and in assay [9] were 63.3%, 69.4% and 36.1%, respectively.

In the case of `COc1cc(/C=C/C(=O)c2cc(OC)c(OC)c(OC)c2)ccc1Oc1nc(Nc2ccc(F)cc2)nc(N(C)C)n1`, the growth is -5.9% (active) in assay [1]; -19.8% (active) in assay [2]; 18.4% in assay [4]; 49.5% in assay [5]; -64.3% (active) in [6]; 12.1% in assay [7]. Besides, the growth is 16.1% in [8] and -29.6% (active) in assay [9].

For `CC1(c2ccccc2)NC(=O)N(CC(=O)Nc2ccc(C(=O)/C=C/c3ccc(Cl)cc3)cc2)C1=O` (configuration not stated), the growth in assay [1] was -13.3% (active); in assay [10] it was 17.7%; in assay [3], 34.5%; in assay [4], 24.8%; in assay [5], 66%; in assay [6], -19.8% (active). Also, the growth in assay [7] is -69.9% (active); in assay [8], 48.9%; in assay [9] it was 48.9%.

In the case of `Cc1noc2c(Cc3ccccc3)nn(CC(=O)N/N=C/c3ccc(F)cc3)c(=O)c12`, the growth is 102% in assay [1]; 83.7% in assay [2]; 93.7% in [3]; 5.18% (active) in [4]; 70.4% in assay [6]; 44.6% in [7]. For the same molecule, the growth in assay [8] is -1.33% (active); in assay [9], 60.7%.

As to `CC1(c2ccccc2)NC(=O)N(CC(=O)Nc2ccc(C(=O)/C=C/C=C/c3ccccc3)cc2)C1=O` (configuration not stated), the growth in assay [1] was 15.2%; in assay [10], 45%; in assay [3], 84.1%; in assay [4], 68.7%; in [5], 120%; in assay [6], 86.5%. Also, the growth in assay [7] was 47.1%; in [8], 57.6%; in assay [9], 82.7%.

Consider `Cc1cc(=O)oc2cc(OCCCCOc3ccc(/C=C/C(=O)Nc4cccc(Cl)c4)cc3)ccc12`, for which the growth in assay [1] is 55.1%; in [2], 57.8%; in [3], 82.1%; in [4], -30.5% (active); in assay [5] it was 119%; in assay [6], 103%. Besides, the growth in assay [7] was 27.6%; in assay [8], 29.5%; in assay [9] it was 45.7%.
